From ChEMBL document CHEMBL1961873, “Compounds: GSK PKIS; Assays: Nanosyn kinase panel” (2012)

Key:
[1] = target: T1, Serine/threonine-protein kinase TBK1 (Homo sapiens) (UniProt Q9UHD2); settings: at 1 µM;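 further: values are mean inhibition of TBK1, screened as part of the GSK published kinase inhibitor set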
T1 sequence (whole entry): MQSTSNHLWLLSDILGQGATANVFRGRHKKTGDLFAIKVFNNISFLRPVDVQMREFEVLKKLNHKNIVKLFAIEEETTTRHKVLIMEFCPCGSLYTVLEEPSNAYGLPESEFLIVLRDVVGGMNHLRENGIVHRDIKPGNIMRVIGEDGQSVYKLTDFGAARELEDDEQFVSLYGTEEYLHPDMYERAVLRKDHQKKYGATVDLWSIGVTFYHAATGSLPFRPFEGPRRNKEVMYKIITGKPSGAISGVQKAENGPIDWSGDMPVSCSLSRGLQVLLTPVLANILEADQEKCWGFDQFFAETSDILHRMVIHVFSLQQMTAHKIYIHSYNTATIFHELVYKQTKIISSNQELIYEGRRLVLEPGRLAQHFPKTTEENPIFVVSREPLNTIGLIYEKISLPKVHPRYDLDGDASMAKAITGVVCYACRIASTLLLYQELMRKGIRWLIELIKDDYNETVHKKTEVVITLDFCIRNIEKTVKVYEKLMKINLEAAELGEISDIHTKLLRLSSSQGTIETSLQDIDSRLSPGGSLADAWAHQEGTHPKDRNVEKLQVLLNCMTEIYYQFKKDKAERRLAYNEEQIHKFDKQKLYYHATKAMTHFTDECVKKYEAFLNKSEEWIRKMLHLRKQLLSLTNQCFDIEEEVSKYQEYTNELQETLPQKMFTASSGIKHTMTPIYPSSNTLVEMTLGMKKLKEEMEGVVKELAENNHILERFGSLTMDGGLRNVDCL

[2] = target: T2, Testis-specific serine/threonine-protein kinase 1 (Homo sapiens) (UniProt Q9BXA7); settings: at 0.1 µM
T2 sequence (whole entry): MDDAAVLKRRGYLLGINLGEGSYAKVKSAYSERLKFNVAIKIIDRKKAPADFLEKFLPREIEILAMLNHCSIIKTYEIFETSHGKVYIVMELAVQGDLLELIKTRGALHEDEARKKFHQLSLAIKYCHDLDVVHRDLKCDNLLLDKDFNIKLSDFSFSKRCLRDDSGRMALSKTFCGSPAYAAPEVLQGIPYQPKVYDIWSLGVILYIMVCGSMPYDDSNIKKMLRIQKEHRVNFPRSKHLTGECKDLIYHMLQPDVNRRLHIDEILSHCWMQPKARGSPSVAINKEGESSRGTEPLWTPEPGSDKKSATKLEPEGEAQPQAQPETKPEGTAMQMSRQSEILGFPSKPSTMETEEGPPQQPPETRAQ

[3] = target: T2, Testis-specific serine/threonine-protein kinase 1 (Homo sapiens); settings: at 1 µM
[4] = target: T3, Testis-specific serine/threonine-protein kinase 2 (Homo sapiens) (UniProt Q96PF2); settings: at 0.1 µM
T3 sequence (whole entry): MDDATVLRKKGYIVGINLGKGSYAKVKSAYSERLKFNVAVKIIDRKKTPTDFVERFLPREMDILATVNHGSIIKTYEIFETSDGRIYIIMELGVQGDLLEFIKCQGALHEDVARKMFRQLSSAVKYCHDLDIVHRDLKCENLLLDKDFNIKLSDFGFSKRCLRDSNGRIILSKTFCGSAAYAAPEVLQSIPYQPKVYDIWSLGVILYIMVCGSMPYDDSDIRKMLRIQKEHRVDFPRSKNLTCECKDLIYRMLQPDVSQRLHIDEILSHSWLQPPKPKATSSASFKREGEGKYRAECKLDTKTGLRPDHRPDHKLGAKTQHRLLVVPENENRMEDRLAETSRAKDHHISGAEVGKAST

[5] = target: T3, Testis-specific serine/threonine-protein kinase 2 (Homo sapiens); settings: at 1 µM
[6] = target: Casein kinase I isoform alpha (Homo sapiens) (UniProt P48729); settings: at 0.1 µM
[7] = target: Casein kinase I isoform alpha (Homo sapiens) (UniProt P48729); settings: at 1 µM
[8] = target: Casein kinase I isoform gamma-1 (Homo sapiens) (UniProt Q9HCP0); settings: at 0.1 µM
[9] = target: Casein kinase I isoform gamma-1 (Homo sapiens) (UniProt Q9HCP0); settings: at 1 µM
[10] = target: Casein kinase I isoform gamma-2 (Homo sapiens) (UniProt P78368); settings: at 0.1 µM
[11] = target: Casein kinase I isoform gamma-2 (Homo sapiens) (UniProt P78368); settings: at 1 µM
[12] = target: Casein kinase I isoform gamma-3 (Homo sapiens) (UniProt Q9Y6M4); settings: at 0.1 µM
[13] = target: Casein kinase I isoform gamma-3 (Homo sapiens) (UniProt Q9Y6M4); settings: at 1 µM
[14] = target: Cyclin-dependent kinase 1 (Homo sapiens) (UniProt P06493); settings: at 0.1 µM
[15] = target: Cyclin-dependent kinase 1 (Homo sapiens) (UniProt P06493); settings: at 1 µM
[16] = target: Cyclin-dependent kinase 2 (Homo sapiens) (UniProt P24941); settings: at 0.1 µM
[17] = target: Cyclin-dependent kinase 2 (Homo sapiens) (UniProt P24941); settings: at 1 µM
[18] = target: Cyclin-dependent kinase 2 (Homo sapiens) (UniProt P24941); settings: at 0.1 µM; remark: listed apart in the source
[19] = target: Cyclin-dependent kinase 2 (Homo sapiens) (UniProt P24941); settings: at 1 µM; remark: listed apart in the source
[20] = target: CDK3/Cyclin E (Homo sapiens) (UniProt P24864+Q00526); settings: at 0.1 µM;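 further: reported percentages are mean inhibition values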
Sequence of CDK3/Cyclin E (Homo sapiens) (P24864 whole entry, looked up): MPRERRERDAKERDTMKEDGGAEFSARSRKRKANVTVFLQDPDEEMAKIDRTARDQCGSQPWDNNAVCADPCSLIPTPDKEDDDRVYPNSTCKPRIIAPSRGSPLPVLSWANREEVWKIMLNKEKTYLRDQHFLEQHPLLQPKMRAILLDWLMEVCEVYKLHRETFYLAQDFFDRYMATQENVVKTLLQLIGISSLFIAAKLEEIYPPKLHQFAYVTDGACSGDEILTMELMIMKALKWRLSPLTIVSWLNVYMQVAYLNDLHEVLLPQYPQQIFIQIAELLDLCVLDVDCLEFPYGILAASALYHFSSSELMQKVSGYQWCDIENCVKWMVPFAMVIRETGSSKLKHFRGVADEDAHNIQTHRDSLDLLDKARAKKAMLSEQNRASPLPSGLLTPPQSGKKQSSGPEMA
Sequence of CDK3/Cyclin E (Homo sapiens) (Q00526 whole entry, looked up): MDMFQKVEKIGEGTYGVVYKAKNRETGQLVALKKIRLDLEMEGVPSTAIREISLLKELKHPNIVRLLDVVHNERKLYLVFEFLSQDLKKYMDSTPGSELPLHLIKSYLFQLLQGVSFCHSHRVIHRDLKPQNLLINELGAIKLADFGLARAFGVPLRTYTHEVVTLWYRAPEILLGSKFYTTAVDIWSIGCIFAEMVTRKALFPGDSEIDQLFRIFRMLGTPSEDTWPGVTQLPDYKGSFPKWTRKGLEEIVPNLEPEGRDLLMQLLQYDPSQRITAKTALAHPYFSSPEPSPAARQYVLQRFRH

Sequence of Casein kinase I isoform gamma-2 (Homo sapiens) (P78368 whole entry, looked up, canonical isoform): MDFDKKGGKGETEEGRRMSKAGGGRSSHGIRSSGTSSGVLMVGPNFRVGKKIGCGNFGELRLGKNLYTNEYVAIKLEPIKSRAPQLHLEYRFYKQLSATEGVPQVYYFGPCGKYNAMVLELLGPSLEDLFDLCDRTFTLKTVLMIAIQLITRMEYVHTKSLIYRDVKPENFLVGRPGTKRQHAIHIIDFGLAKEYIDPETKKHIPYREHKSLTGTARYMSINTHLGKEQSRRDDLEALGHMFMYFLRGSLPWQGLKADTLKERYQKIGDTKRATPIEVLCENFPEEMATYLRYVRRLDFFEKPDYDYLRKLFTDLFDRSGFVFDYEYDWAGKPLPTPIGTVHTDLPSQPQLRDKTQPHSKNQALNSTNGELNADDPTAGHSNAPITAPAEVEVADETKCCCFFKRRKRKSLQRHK
Sequence of Casein kinase I isoform gamma-3 (Homo sapiens) (Q9Y6M4 whole entry, looked up, canonical isoform): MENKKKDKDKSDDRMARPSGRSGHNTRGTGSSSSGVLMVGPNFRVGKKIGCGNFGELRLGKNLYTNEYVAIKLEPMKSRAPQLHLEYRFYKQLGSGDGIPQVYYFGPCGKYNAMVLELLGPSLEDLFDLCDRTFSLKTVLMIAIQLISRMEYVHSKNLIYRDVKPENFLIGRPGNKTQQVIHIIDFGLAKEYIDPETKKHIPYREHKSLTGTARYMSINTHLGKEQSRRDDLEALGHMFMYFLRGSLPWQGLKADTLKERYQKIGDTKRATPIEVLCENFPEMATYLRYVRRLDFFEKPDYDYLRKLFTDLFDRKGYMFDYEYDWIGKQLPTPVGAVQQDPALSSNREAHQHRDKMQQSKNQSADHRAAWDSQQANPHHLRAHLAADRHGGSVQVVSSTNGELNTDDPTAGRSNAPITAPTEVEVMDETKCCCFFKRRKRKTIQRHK
Sequence of Casein kinase I isoform alpha (Homo sapiens) (P48729 2-337 limits assumed): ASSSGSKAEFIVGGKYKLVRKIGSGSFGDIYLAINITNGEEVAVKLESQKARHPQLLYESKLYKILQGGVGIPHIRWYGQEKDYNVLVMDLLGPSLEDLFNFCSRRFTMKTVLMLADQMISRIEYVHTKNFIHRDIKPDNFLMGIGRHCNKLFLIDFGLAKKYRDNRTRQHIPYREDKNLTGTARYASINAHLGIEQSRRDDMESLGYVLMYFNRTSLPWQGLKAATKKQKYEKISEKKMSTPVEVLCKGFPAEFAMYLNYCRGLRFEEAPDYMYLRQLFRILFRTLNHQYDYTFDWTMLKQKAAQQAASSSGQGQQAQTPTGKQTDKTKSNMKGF
Sequence of Casein kinase I isoform gamma-1 (Homo sapiens) (Q9HCP0 whole entry, looked up, canonical isoform): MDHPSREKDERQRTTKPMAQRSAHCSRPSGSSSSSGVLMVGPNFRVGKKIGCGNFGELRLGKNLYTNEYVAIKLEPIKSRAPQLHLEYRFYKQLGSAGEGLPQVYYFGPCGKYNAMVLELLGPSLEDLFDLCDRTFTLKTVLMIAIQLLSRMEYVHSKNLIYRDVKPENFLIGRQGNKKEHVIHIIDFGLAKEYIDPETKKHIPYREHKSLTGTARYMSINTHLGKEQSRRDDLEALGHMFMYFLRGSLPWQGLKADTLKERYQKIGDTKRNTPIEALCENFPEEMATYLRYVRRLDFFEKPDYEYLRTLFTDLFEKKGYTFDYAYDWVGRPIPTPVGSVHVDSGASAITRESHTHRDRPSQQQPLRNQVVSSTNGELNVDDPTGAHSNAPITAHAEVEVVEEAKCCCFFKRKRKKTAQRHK
Sequence of Cyclin-dependent kinase 1 (Homo sapiens) (P06493 whole entry, looked up): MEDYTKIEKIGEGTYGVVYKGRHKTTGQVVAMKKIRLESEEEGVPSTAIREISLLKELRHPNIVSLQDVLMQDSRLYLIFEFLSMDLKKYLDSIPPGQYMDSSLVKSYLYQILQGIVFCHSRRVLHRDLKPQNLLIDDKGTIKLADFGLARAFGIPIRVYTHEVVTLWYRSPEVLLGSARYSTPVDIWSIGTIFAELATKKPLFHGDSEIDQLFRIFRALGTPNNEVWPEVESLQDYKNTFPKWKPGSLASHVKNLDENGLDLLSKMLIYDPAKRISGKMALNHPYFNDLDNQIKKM

SMILES	inhibition [1] [%]	inhibition [2] [%]	inhibition [3] [%]	inhibition [4] [%]	inhibition [5] [%]	inhibition [6] [%]	inhibition [7] [%]	inhibition [8] [%]	inhibition [9] [%]	inhibition [10] [%]	inhibition [11] [%]	inhibition [12] [%]	inhibition [13] [%]	inhibition [14] [%]	inhibition [15] [%]	inhibition [16] [%]	inhibition [17] [%]	inhibition [18] [%]	inhibition [19] [%]	inhibition [20] [%]
COc1ccc(-c2oc3ncnc(N)c3c2-c2ccc(NC(=O)Nc3cc(C(F)(F)F)ccc3F)cc2)cc1	3.95	4.93	5.3	3.63	3.45	3.27	3.17	2.43	3.7	2.18	1.65	0.82	3.84	0.92	7.71	1.73	28.1	4.28	28.8	4.83
CC(C)COC(=O)c1ccc2c(c1)/C(=C/Nc1ccc(S(N)(=O)=O)cc1)C(=O)N2	82.9	11.4	50.2	-0.78	0.83	-2	1.61	-1.63	7.57	-1.09	14.2	-3.31	20.6	36.9	75.5	82	86.6	66.2	82.7	43.8
COc1ccc(-c2nn3ncccc3c2-c2ccnc(Nc3ccc4c(c3)OCCO4)n2)cc1	1.43	-0.54	-0.16	1.42	-0.78	0	3.14	1.16	3.57	1.93	3.08	0.17	1.38	0.5	1.38	0.22	0.43	-0.84	-0.22	-2.12
Cc1cccc(Nc2ncc(-c3ccccc3)o2)c1	7.09	2.67	4.49	0.72	1.53	3.35	9.63	2.09	4.93	1.92	3.38	2.18	2.99	3.39	5.05	4.32	8.62	1.61	9.01	-0.22
COc1cc2ncn(-c3cc(OCc4ccccc4C(F)(F)F)c(C(=O)N(C)C)s3)c2cc1OC	0.81	1.76	1.34	0.13	0.32	0.11	0.76	-0.13	0.81	0.13	0.02	-1.27	0.6	0.2	1.91	1.29	-0.21	-0.22	0.54	1.54
Nc1ncc(-c2cccc(S(N)(=O)=O)c2)c2scc(-c3ccc(F)c(Cl)c3)c12	3.47	3.24	4.96	2.48	2.51	6.19	36.5	2.96	4.15	2.73	3.79	2.58	4.97	1.33	2.57	1.79	2.91	2.68	5.08	-2.34
CCn1cc(-c2ccnc3[nH]ccc23)c(-c2cccc(NC(=O)Nc3ccc(OCc4ccccc4)cc3)c2)n1	-0.26	1.75	1.5	-0.38	-0.63	-1.12	-1.47	1	1.59	0.29	1.8	-0.46	0.79	0.04	0.38	-0.95	-1.61	-0.54	-2.22	0.47
Cc1ccc2c(-c3ccnc(Nc4ccccc4)n3)c(-c3ccc(F)cc3)nn2n1	2.79	2.68	0.03	2.66	-2.67	33.6	70.7	5.48	32	5.54	36.6	7.8	51.5	-0.23	1.56	2.27	0.79	2.35	5.57	2.45
[O-][S+]1CCN(Cc2ccc(-c3ccc4ncnc(Nc5ccc(OCc6cccc(F)c6)c(Cl)c5)c4c3)o2)CC1	5.41	5.74	5.31	3.26	3.22	5.02	4.04	4.04	5.15	3.65	5.36	4.15	2.36	2.01	-1.04	3.62	4.32	5.35	6.57	0.55
CN1CCC(n2cnc(-c3ccc(F)cc3)c2-c2ccnc(N)n2)CC1	3.54	2.05	3.07	2.28	1.61	30.1	73.1	1.88	9.03	1.68	4.69	0.53	10.3	0.23	2	0.76	1.07	1.45	2.89	1.57
COc1ccc(-c2cc3c(N)ncnc3o2)cc1	1.62	-1.68	1.43	-1.12	-0.58	-2.35	-1.14	-1.13	-0.49	-0.59	-0.54	-0.97	0.61	2.33	6.06	1.51	2.69	1.72	5.09	0.47
COc1cc(Nc2nccc(Nc3ccc4c(C)n[nH]c4c3)n2)cc(OC)c1OC	26.3	1.79	12.6	-0.93	-0.95	0.44	0.47	2.35	1.23	-0.28	9.2	0.39	-0.68	0.71	3.05	0.73	3.22	2.32	6.07	1.75
c1ccc(COc2ccc(Nc3ncnc4ccc(-c5ccco5)cc34)cc2)cc1	0.67	-0.63	0.68	0.44	-0.19	-0.74	0.74	0.87	1.15	1.03	0.91	0.33	1.68	0.19	2.26	1.69	1.48	0.66	2.25	0.53
O=C(O[C@H]1CN[C@H](C#Cc2cc3ncnc(Nc4ccc(Cc5ccccc5)cc4)c3s2)C1)N1CCOCC1	1.65	0.42	0.57	1.12	-0.88	0.51	1.74	2.25	2.28	2.49	2.93	2.83	0.75	0.31	1.96	0.69	0.19	1.15	1.72	-2.04
COc1cc2c(cc1Nc1nc(Nc3ccsc3C(N)=O)c3cc[nH]c3n1)N(C(=O)CN(C)C)CCC2(C)C	50.7	94.6	96.3	87.4	94.6	4.27	14.9	6.43	21.1	3.76	20.6	4.29	24.3	2.56	6.04	3.04	-0.79	8.82	10.2	8.96
COC(=O)c1sc(-n2cnc3cc(OC)c(OC)cc32)cc1OCc1ccccc1C(F)(F)F	28.6	3.74	4.56	2.04	1.18	-3.52	1.68	4.13	4.8	2.8	4.73	3.9	2.94	-0.15	1.15	1.51	3.81	4.73	8.33	3.47
NS(=O)(=O)c1ccc(Nc2ncc(-c3ccccc3)o2)cc1	8.12	1.35	2.89	1.54	1.1	1.88	7.88	2.83	4.94	2.8	4.34	3.53	3.96	19.7	66.2	48.2	109	56.2	86.8	44.6
COC(=O)Nc1nc2ccc(Oc3ccc(NC(=O)Nc4cccc(Cl)c4)cc3)cc2[nH]1	-2.2	2.29	0.67	-0.06	-0.21	0.11	0.94	0.68	1.34	0.75	1.64	0.53	1.25	-0.02	0	-0.3	-1.22	1.4	0.48	1.02
CCCN1CCC(c2ccc(Nc3nc(Nc4cc(F)ccc4C(N)=O)c4cc[nH]c4n3)c(OC)c2)CC1	10.2	82.4	94.8	63.3	91.1	31.9	67.5	23.7	72.1	20.9	72.7	35.4	79.8	1.73	6.31	1.78	0.94	7.06	11.8	4.1
Nc1nc(-c2ccc(F)cc2)c(-c2ccc3ncccc3n2)s1	6.6	4.27	6.63	2.36	2.23	3.47	15.2	4.29	10.5	3.47	8.8	4.7	16.9	3.94	8.07	3.61	0.25	6.09	10.7	3.73
CCn1c(-c2nonc2N)nc2ccccc21	3.36	2.04	0.61	0.97	-0.93	2.92	3.37	1.61	3.25	0.92	2.97	0.54	4.86	-0.3	0.59	1.31	2.17	1.38	4.31	1.63
COC(=O)Nc1nc2ccc(S(=O)(=O)c3ccc(NC(=O)Nc4cc(C(F)(F)F)ccc4F)cc3)cc2[nH]1	3.98	2.57	0.57	0.12	-0.82	2.65	5.12	2.34	2.83	1.08	2.81	2.17	2.25	0.69	2.29	1.37	4.57	3.44	3.85	3.5
CNC(=O)c1cc(-c2ccc(F)cc2)cc(-c2ccc(S(=O)(=O)N3CCCC3)cc2)c1N	1.13	2.57	3.21	1.51	1.66	2.27	3.11	2.3	2.21	2.4	2.38	3.27	0.61	-0.56	1.19	1	1.91	2.41	3.39	-1.31
CNC(=O)c1cccc(C#Cc2cncnc2Nc2ccc(OCc3cccc(F)c3)c(Cl)c2)c1	0.61	1.65	1.56	1.7	2.08	-4.8	0.1	1.2	1.46	1.23	1.26	2.38	0.88	0.46	2.85	-0.2	6.57	4.58	4.27	2.79
